Data: PubChem BioAssay (NCATS)
Records with an inconclusive call do not appear. Calls of active or inactive are those of the source. Unless noted, calls come from the whole dose curve; as a rule, active = well fitted inhibition curve with a large enough effect; inconclusive = small, poorly fitted or top-dose-only effect; inactive = flat fitted curve, though single readings scatter.

Molecular target: Glutathione peroxidase 1 (Homo sapiens) (UniProt P07203)
Sequence (P07203 whole entry, looked up): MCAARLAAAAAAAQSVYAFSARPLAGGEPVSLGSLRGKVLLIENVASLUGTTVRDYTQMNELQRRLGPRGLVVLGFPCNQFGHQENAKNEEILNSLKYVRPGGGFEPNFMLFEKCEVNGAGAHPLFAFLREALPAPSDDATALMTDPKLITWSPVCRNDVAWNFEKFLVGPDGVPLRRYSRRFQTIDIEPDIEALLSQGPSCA
Experiment: Primary qHTS Assay for Inhibitors of Recombinant Selenoprotein Glutathione Peroxidase 1 (GPX1) (AID 1845191); note: nearly all actives have a fitted effect of over 65% in size; note: potency is the fitted concentration of half-maximal effect; for activity, negative = inhibition: % is set by controls: 0 for no effect and ±100 for the full control effect
Conditions: recombinant GPX1, GR-coupled NADPH fluorescence, 15 min; series mostly up to 48.8 µM; activity, negative = inhibition: at the top concentration
In short: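 NADPH consumption tracked by fluorescence at 340/450 nm between t=0 and t=15 min, room temperature. Final mix: 10 nM GPX1, 100 nM glutathione reductase, 1 mM GSH, 0.5 mM NADPH, 0.5 mM cumene hydroperoxide, 0.01% BSA; 30 min compound–enzyme preincubation.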
With NCCNc1ccc(NCCN)c2c1C(=O)c1ccncc1C2=O the “activity, negative = inhibition” value was -10.7% (inactive). With C=CC1=C(C(=O)O)N2C(=O)[C@@H](NC(=O)/C(=N\OCC(=O)O)c3csc(N)n3)[C@H]2SC1 the Potency was 7.18 µM (active). For CN[C@@H](C)C(=O)N[C@H](C(=O)N1CCC[C@H]1c1nc(C(=O)c2ccc(F)cc2)cs1)C1CCCCC1, the Potency was “inactive”. In the case of CCn1c(N)c(C(=O)NC)c(=O)c2ccc(C#C[C@@](C)(O)COC)nc21, the “outcome” value is reported as “inactive”. With O=C(O)[C@@H]1CCCN1 the “activity, negative = inhibition” value was -5.85% (inactive). With Cc1cc2c(F)c(Oc3ncnn4cc(OC[C@@H](C)OC(=O)[C@H](C)N)c(C)c34)ccc2[nH]1 the “outcome” value was “inactive”. In the case of CC[C@H]1OC(=O)[C@H](C)[C@@H](O[C@H]2C[C@@](C)(OC)[C@@H](O)[C@H](C)O2)[C@H](C)[C@@H](O[C@@H]2O[C@H](C)C[C@H](N(C)C)[C@H]2O)[C@](C)(OC)C[C@@H](C)C(=O)[C@H](C)[C@@H](O)[C@]1(C)O, the “activity, negative = inhibition” value is reported as -4.22% (inactive). With CCC=CCC=CCC=CCCCCCCCC(=O)O the “activity, negative = inhibition” value was -3.46% (inactive). With C[C@@H]1C[C@H]2[C@@H]3C[C@H](F)C4=CC(=O)C=C[C@]4(C)[C@@]3(F)[C@@H](O)C[C@]2(C)[C@@]1(O)C(=O)COC(=O)C(C)(C)C the “activity, negative = inhibition” value was -17.3% (inactive). In the case of CN[C@@H]1[C@@H](O)[C@@H](O[C@@H]2[C@@H](O)[C@H](O[C@H]3O[C@H]([C@@H](C)NC)CC[C@H]3N)[C@@H](N)C[C@H]2N)OC[C@]1(C)O, the “activity, negative = inhibition” value is reported as -7.89% (inactive).

Molecular target: Phospholipid hydroperoxide glutathione peroxidase GPX4 (Homo sapiens) (UniProt P36969)
Sequence (P36969 whole entry, looked up): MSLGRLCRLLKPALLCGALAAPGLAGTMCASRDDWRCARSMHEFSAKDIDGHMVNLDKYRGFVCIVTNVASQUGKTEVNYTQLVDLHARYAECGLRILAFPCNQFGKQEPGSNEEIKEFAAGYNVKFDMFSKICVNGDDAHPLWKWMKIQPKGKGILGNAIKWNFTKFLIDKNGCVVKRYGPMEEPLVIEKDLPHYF
Experiment: Primary qHTS Assay for Inhibitors of Recombinant Selenoprotein Glutathione Peroxidase 4 (GPX4) (AID 1845192); note: nearly all actives have a fitted effect of over 65% in size; for activity change, negative = inhibition: % is set by controls: 0 for no effect and ±100 for the full control effect
Conditions: recombinant GPX4, GR-coupled NADPH fluorescence, 15 min; series mostly up to 50 µM; activity change, negative = inhibition: at the top concentration
In short: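 NADPH consumption followed by fluorescence at 340/450 nm, t=0 and after 15 min at room temperature. Reaction started with cumene hydroperoxide (0.5 mM final) after 30 min compound–GPX4 preincubation; final 200 nM GPX4, 100 nM GR, 1 mM GSH, 0.5 mM NADPH.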
For NCCNc1ccc(NCCN)c2c1C(=O)c1ccncc1C2=O, the “activity change, negative = inhibition” value was -15.3% (inactive). For C=CC1=C(C(=O)O)N2C(=O)[C@@H](NC(=O)/C(=N\OCC(=O)O)c3csc(N)n3)[C@H]2SC1, the “outcome” value was “inactive”. In the case of CN[C@@H](C)C(=O)N[C@H](C(=O)N1CCC[C@H]1c1nc(C(=O)c2ccc(F)cc2)cs1)C1CCCCC1, the “outcome” value is reported as “inactive”. In the case of CCn1c(N)c(C(=O)NC)c(=O)c2ccc(C#C[C@@](C)(O)COC)nc21, the “activity change, negative = inhibition” value is reported as -7.89% (inactive). For O=C(O)[C@@H]1CCCN1, the “outcome” value was “inactive”. With CC[C@H]1OC(=O)[C@H](C)[C@@H](O[C@H]2C[C@@](C)(OC)[C@@H](O)[C@H](C)O2)[C@H](C)[C@@H](O[C@@H]2O[C@H](C)C[C@H](N(C)C)[C@H]2O)[C@](C)(OC)C[C@@H](C)C(=O)[C@H](C)[C@@H](O)[C@]1(C)O the “activity change, negative = inhibition” value was -11.7% (inactive). In the case of CCC=CCC=CCC=CCCCCCCCC(=O)O, the “activity change, negative = inhibition” value is reported as -15.9% (inactive). In the case of C[C@@H]1C[C@H]2[C@@H]3C[C@H](F)C4=CC(=O)C=C[C@]4(C)[C@@]3(F)[C@@H](O)C[C@]2(C)[C@@]1(O)C(=O)COC(=O)C(C)(C)C, the “activity change, negative = inhibition” value is reported as -11% (inactive).

Test system: not listed separately
Experiment: qHTS drug screen for cell cycle checkpoint inhibitors in PARPi-resistant BRCA-mutant ovarian cancer cell lines. (AID 1963452; calls by dose curve)
Conditions: PEO1/OlaR viability, CellTiter-Glo luminescence, 96 h; stronger effect = lower value
In short: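 PEO1, PEO4 and PEO1/OlaR ovarian cancer cells, 600 per well, exposed 96 h at 37C to a dilution series. Viability read by CellTiter-Glo luminescence, normalized to DMSO and empty wells; activity summarized as Z-AUC.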
With CN[C@@H](C)C(=O)N[C@H](C(=O)N1CCC[C@H]1c1nc(C(=O)c2ccc(F)cc2)cs1)C1CCCCC1 the Z-AUC was -0.196 (inactive). In the case of CCn1c(N)c(C(=O)NC)c(=O)c2ccc(C#C[C@@](C)(O)COC)nc21, the Z-AUC is reported as -0.226 (inactive). With Cc1cc2c(F)c(Oc3ncnn4cc(OC[C@@H](C)OC(=O)[C@H](C)N)c(C)c34)ccc2[nH]1 the Z-AUC was 1.46 (inactive).

Same assay, conditions: PEO1/OlaR viability, CellTiter-Glo luminescence, 96 h; measured here: PEO1 parental Z-AUC; stronger effect = lower value
CN[C@@H](C)C(=O)N[C@H](C(=O)N1CCC[C@H]1c1nc(C(=O)c2ccc(F)cc2)cs1)C1CCCCC1 gave a Z-AUC of -0.329. In the case of CCn1c(N)c(C(=O)NC)c(=O)c2ccc(C#C[C@@](C)(O)COC)nc21, the Z-AUC is reported as -0.662. Cc1cc2c(F)c(Oc3ncnn4cc(OC[C@@H](C)OC(=O)[C@H](C)N)c(C)c34)ccc2[nH]1 gave a Z-AUC of 0.526.

Same assay, conditions: PEO1/OlaR viability, CellTiter-Glo luminescence, 96 h; measured here: PEO4 Z-AUC; stronger effect = lower value
In the case of CN[C@@H](C)C(=O)N[C@H](C(=O)N1CCC[C@H]1c1nc(C(=O)c2ccc(F)cc2)cs1)C1CCCCC1, the Z-AUC is reported as -0.73. CCn1c(N)c(C(=O)NC)c(=O)c2ccc(C#C[C@@](C)(O)COC)nc21 gave a Z-AUC of 0.0317. Work on Cc1cc2c(F)c(Oc3ncnn4cc(OC[C@@H](C)OC(=O)[C@H](C)N)c(C)c34)ccc2[nH]1 yielded a Z-AUC of 0.822.
